Measured potencies and affinities stand elsewhere.
What follows are compounds tested against CAAX prenyl protease 2 (Homo sapiens) (UniProt Q9Y256) (assay: inhibition of Ras-converting CAAX protease Rce1 – biochemical, yeast membranes, quenched-peptide fluorescence, cherry-pick, dose response (AID 588849)). Conditions: yeast membrane fractions expressing human Rce1, quenched-peptide fluorescence, 4 h; series mostly up to 10 µM; activity change, negative = inhibition: at the top concentration; call rule not given here.
CAAX prenyl protease 2 (Homo sapiens), sequence (Q9Y256 whole entry, looked up): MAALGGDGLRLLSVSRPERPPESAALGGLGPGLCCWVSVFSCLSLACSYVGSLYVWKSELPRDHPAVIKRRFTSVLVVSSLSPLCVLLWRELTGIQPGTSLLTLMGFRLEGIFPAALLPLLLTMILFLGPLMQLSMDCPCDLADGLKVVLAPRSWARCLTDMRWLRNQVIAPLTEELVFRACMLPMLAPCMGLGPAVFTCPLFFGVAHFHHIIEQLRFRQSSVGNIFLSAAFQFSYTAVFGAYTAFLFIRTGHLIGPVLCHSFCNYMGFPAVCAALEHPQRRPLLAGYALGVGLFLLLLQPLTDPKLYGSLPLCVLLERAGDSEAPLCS

Activity change, negative = inhibition, inactive:
CCC1(c2ccccc2)NC(=O)N(CC(=O)Nc2ccc3c(C)cc(=O)oc3c2)C1=O (stereo not drawn) 138%
O=C(CCNC(=O)N1CC(=O)Nc2ccccc21)NCCc1cccc(F)c1 -24.6%
CCCCCCCCCC[N+](C)(C)CC/C=C1/c2ccccc2Sc2ccc(Cl)cc21 -7.78% [at 3.5 µM]
CCOc1ccc(-c2c(C(=O)N/N=C/c3cccs3)nnn2-c2nonc2N)cc1 -29%
CC(C)C[C@H](NC(=O)c1nc[nH]c1C(=O)N1CCNCC1)C(=O)OCc1ccccc1 -2.67%
Cc1ccccc1OC(C)C(=O)N1CCC(Cc2ccccc2)CC1 (stereo not drawn) -8.23%
CCC(C)(C)c1ccc(OCCCC[n+]2cccc(C)c2C)c(C(C)(C)CC)c1 -23%
CCOc1ccc(N(CC(=O)NC2CC3CCC2C3)S(=O)(=O)c2ccccc2)cc1 (stereo not drawn) -0.176%
O=c1c(-c2ccccc2)c(O)c2ccccc2n1-c1ccccc1 -15.8%
COC(C/C=C\C(=O)[C@H](C)OCc1ccccc1)OC 2.11%
Cc1ccc(NC(=O)CCc2ccc(S(=O)(=O)NC3CCCCC3)cc2)cc1 4.69%
Cc1cccc(N2C(=O)c3cccc4c(N5CCCCC5)c([N+](=O)[O-])cc(c34)C2=O)c1C 7.91%
COc1cc2cc(C(=O)O)[nH]c2c(OC)c1OC -9%
O=S(=O)(c1ccccc1)c1nc(-c2ccco2)oc1N1CCCCC1 -7.08%
Cc1ccc(C(=O)c2c3ccc(C(F)(F)F)cc3[n+]([O-])n2CCCC(N)=O)cc1 9.34%
Cc1ccc(S(=O)(=O)c2cn(C)c3cc(N4CCOCC4)c(F)cc3c2=O)cc1 -6.82%
CCOc1ccc(N(Cc2ccc(OC)cc2)C(=O)c2ccco2)cc1 6.07%
Cc1cc2cc(C(=O)N3CCc4c([nH]c5ccccc45)C3c3ccccn3)ccc2o1 (stereo not drawn) -4.49%
C/C(CC1(O)C(=O)Nc2ccccc21)=N\O (stereo not drawn) 8.98%
Cc1cc(C(=O)N/N=C/c2c3ccccc3cc3ccccc23)n[nH]1 -21.1%
COc1cccc(-c2nc(C#N)c(N3CCN(C(=O)c4ccco4)CC3)o2)c1 29%
C#CCNC(=O)C1=C[C@@H](C2CCCCC2)C[C@@H](OCc2ccc(CO)cc2)O1 -5.48%
CCN1CCN(c2ccc(NC(=O)c3cccc(OCc4ccccc4)c3)cc2)CC1 -8.32%
Cc1ccc(S(=O)(=O)CC(=O)N2CCN(c3ccccc3F)CC2)cc1 10.6%
c1ccc(-n2cnnc2SCc2cn3cccnc3n2)cc1 -6.38% [at 3.5 µM]
COc1ccc(N2CCN(C(=O)c3cc(-c4cccs4)nc4ccccc34)CC2)cc1 1.02%
O=C1CCN(Cc2ccccc2)CCN1[C@H](CSc1ccccc1)Cc1ccccc1 -12.4%
Cc1cccc(-c2nnc(SCc3ccc(C#N)cc3)n2Cc2ccco2)c1 -2.37%
COc1ccccc1/C=C/C=N/NC(=O)CN1CCN(S(=O)(=O)c2ccc(C)cc2)CC1 -15.5%
N/C(Cc1ccc([N+](=O)[O-])cc1)=N\OC(=O)c1ccc2ccccc2c1 -1.34%
CCOC(=O)c1cc2c(=O)n3cccc(C)c3nc2n(CC(C)C)c1=NC(=O)c1ccco1 -18.3%
COc1ccc(-c2cn3ccccc3n2)cc1[N+](=O)[O-] -0.851%
CCOC(=O)c1sc2nc(C3CC3)cc(-c3ccc(F)cc3)c2c1N 8.35%
COc1ccc(Br)cc1C(=O)Nc1cc(C)cc(C)c1 -12.4%
COc1ccc(C)cc1NC(=O)CN1C(=O)COc2ccc(S(=O)(=O)N3CCOCC3)cc21 -18.6%
Cc1ccc(C2(COC(=O)C(C)C)CO2)c(OC(=O)C(C)C)c1 (stereo not drawn) -12.2%
Cc1cc(C)cc(Nc2nc(-c3ccc(S(=O)(=O)N4CCCC4)cc3)cs2)c1 -3.32% [at 3.5 µM]
COc1ccc(OC)c(/C=N/c2c(-c3ccc(O)c(OC)c3)nc3ccccn23)c1 19.1%
